In article PMC7862700, “An all-to-all approach to the identification of sequence-specific readers for epigenetic DNA modifications on cytosine”:

Assays:
Experiment in all cases: DAPPL (digital affinity profiling via proximity ligation, sequencing); 10 mM Tris-HCl pH 7.5, 50 mM NaCl, 1 mM DTT, 4% glycerol, room temperature, 30 min; GST-TFs on glutathione beads, 16-mer random dsDNA library, 0.1% formaldehyde crosslink after washing; high values mean tight binding
Conditions in all cases: protein: recombinant; tags: N-terminal GST; dsDNA, one strand shown
[1] = target: T1, FLI1 (Homo sapiens, UniProt Q01543 1-452)
T1 sequence: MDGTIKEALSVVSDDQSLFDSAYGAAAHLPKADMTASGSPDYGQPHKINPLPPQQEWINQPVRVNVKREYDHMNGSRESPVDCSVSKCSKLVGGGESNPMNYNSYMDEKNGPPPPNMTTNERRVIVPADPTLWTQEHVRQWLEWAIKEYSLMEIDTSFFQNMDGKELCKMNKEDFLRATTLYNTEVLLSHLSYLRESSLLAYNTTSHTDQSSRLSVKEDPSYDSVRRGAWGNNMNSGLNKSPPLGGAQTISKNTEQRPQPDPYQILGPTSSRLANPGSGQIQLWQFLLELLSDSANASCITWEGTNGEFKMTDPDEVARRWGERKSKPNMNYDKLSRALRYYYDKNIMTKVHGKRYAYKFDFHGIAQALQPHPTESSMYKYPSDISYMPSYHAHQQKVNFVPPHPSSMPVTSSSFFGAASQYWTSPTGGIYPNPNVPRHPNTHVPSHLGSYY
Method in brief: (§1)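 Yeast served to express human transcription factors as GST fusions, which were then captured on glutathione beads and labelled with DNA barcodes. Pooled with a tag-only sample, they were incubated with 200 nmole of a 16-mer random double-stranded DNA library for 30 min at room temperature in Tris/NaCl/DTT/glycerol buffer, washed, crosslinked with 0.1% formaldehyde, ligated by proximity, amplified by PCR and sequenced. Dividing each hexamer's read frequency for a factor by its frequency for the tag-only sample gives the binding signal.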

[2] = target: T2, GABPA (Homo sapiens, UniProt Q06546 1-454)
T2 sequence: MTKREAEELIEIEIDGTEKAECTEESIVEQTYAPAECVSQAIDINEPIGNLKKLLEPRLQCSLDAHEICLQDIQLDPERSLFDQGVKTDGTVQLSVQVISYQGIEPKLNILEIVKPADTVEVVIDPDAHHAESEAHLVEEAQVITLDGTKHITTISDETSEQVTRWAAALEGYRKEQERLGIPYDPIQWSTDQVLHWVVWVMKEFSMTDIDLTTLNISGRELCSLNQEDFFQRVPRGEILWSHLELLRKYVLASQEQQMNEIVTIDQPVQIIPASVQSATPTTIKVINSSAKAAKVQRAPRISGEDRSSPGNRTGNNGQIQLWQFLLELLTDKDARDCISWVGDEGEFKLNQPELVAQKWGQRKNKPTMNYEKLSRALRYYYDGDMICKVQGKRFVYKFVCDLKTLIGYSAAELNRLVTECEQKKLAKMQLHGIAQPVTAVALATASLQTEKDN
Method in brief: as §1

[3] = target: T3, ERG (Homo sapiens, UniProt P11308 1-479)
T3 sequence: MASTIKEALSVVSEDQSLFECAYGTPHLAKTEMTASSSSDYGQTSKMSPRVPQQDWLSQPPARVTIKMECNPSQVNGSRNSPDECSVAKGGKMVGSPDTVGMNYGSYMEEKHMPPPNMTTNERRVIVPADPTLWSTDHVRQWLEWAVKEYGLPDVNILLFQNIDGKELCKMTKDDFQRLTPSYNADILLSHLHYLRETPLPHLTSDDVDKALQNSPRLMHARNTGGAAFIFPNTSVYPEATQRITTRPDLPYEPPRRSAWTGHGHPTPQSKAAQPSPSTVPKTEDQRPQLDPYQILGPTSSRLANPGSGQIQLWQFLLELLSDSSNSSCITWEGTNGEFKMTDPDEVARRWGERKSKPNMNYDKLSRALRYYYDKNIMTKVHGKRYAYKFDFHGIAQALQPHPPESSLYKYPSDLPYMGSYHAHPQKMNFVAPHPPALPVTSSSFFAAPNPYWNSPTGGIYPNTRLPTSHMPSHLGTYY
Method in brief: as §1

[4] = target: ELF1 (Homo sapiens, UniProt P32519 1-619)
Sequence of ELF1 (P32519 whole entry): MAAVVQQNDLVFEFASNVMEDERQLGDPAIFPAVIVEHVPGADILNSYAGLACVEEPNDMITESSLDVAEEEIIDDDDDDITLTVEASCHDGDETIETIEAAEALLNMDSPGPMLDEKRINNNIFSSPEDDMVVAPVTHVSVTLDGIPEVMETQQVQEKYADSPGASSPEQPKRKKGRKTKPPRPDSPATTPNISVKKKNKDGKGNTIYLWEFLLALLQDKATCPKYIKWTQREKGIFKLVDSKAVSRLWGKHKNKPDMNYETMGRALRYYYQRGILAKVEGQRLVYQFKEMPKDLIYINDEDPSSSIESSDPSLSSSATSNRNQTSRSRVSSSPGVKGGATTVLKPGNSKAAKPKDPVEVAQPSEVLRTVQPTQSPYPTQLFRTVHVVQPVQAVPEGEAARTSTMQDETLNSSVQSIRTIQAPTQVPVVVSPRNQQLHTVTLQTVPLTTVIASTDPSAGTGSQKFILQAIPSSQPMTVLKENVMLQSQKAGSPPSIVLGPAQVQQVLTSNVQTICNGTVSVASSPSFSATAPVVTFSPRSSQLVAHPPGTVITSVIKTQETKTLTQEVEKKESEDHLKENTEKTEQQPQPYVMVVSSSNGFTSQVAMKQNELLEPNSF
Method in brief: as §1

[5] = target: SPI1 (Homo sapiens, UniProt P17947 1-270)
Method in brief: as §1

[6] = target: SPIB (Homo sapiens, UniProt Q01892 1-262)
Sequence of SPIB (Q01892 whole entry): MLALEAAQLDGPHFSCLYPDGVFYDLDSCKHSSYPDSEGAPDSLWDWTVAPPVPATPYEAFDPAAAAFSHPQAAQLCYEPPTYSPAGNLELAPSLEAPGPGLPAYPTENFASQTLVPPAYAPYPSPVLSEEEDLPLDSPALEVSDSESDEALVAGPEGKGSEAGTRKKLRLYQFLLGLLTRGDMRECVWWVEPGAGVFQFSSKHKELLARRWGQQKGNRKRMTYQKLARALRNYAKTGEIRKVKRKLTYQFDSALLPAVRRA
Method in brief: as §1

[7] = target: T4, ELK3 (Homo sapiens, UniProt P41970 1-407)
T4 sequence: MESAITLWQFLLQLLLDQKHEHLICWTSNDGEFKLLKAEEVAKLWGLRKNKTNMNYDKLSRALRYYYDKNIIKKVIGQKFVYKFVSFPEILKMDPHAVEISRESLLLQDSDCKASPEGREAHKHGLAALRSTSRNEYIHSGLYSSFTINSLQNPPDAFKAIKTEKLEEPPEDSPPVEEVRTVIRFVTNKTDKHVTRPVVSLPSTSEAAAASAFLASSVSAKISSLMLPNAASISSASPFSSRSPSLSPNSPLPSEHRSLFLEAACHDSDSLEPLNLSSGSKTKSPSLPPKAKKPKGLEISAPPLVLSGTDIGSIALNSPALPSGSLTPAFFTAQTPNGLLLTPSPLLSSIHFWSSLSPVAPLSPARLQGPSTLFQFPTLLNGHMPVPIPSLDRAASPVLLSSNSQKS
Method in brief: as §1

[8] = target: T5, ETV2 (Homo sapiens, UniProt O00321 1-342)
T5 sequence: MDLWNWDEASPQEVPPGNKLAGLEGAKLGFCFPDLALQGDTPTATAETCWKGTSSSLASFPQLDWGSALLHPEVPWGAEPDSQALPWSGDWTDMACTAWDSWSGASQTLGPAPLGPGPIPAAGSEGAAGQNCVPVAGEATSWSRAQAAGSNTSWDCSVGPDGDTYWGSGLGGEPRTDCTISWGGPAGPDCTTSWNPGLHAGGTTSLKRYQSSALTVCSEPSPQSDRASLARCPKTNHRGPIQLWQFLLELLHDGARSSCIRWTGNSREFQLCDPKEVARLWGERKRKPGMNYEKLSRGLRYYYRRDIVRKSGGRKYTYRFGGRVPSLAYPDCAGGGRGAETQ
Method in brief: as §1

[9] = target: T6, ELF3 (Homo sapiens, UniProt P78545 1-371)
T6 sequence: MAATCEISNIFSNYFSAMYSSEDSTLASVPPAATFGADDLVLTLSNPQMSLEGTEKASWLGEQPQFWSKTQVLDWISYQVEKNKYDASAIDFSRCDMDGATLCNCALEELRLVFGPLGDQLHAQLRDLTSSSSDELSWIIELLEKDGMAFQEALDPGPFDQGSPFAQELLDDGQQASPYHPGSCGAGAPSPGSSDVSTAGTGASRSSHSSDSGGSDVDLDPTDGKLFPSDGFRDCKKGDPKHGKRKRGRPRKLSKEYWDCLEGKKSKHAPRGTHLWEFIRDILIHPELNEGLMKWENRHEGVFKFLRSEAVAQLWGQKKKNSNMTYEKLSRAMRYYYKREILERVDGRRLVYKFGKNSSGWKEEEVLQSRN
Method in brief: as §1

[10] = target: ETV1 (Homo sapiens, UniProt P50549 1-477)
Sequence of ETV1 (P50549 whole entry): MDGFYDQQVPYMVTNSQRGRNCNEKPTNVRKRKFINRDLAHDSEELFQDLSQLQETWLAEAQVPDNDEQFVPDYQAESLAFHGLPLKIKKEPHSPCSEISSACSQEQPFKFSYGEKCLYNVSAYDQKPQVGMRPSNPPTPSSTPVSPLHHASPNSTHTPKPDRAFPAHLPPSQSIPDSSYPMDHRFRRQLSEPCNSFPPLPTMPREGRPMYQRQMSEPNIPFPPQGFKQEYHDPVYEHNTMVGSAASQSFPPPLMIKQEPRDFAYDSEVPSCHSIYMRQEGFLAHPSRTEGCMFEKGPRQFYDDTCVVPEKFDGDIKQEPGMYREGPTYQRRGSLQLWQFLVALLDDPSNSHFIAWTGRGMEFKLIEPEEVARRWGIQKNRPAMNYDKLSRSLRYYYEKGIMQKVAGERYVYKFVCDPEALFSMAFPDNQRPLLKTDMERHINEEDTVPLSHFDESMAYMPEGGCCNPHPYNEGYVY
Method in brief: as §1

[11] = target: T7, ERF (Homo sapiens, UniProt P50548 1-548)
T7 sequence: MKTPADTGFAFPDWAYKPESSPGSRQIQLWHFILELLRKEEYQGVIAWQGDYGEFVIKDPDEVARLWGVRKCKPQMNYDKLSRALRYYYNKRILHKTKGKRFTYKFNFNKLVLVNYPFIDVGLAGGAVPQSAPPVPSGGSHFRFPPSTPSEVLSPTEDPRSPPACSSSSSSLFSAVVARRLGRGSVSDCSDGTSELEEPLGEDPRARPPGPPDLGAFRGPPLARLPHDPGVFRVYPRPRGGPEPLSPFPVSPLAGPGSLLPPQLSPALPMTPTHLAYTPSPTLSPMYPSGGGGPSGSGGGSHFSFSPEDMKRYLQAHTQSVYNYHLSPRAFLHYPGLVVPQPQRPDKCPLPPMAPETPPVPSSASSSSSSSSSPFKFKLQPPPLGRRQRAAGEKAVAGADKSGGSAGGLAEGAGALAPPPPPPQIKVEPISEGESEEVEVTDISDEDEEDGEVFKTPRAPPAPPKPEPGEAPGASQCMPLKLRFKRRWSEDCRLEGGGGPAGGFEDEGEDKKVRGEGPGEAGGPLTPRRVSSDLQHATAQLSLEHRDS
Method in brief: as §1

[12] = target: T8, ETV3L (Homo sapiens, UniProt Q6ZN32 1-361)
T8 sequence: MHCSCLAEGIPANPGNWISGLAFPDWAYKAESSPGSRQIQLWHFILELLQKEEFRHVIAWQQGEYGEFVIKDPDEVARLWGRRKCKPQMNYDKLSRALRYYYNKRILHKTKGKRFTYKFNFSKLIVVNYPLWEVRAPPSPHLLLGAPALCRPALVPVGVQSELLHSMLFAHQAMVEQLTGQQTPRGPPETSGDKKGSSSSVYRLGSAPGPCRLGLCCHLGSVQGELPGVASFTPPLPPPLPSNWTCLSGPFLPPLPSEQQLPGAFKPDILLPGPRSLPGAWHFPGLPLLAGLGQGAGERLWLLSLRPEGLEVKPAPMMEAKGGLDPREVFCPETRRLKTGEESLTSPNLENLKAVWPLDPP
Method in brief: as §1

[13] = target: T9, ETV3 (Homo sapiens, UniProt P41162-2 1-143)
T9 sequence: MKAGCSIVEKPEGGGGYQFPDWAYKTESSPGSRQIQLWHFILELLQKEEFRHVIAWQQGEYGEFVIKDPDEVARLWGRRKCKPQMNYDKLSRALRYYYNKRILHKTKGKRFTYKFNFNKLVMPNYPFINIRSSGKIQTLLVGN
Method in brief: as §1

[14] = target: ETV6 (Homo sapiens, UniProt P41212 1-452)
Sequence of ETV6 (P41212 whole entry): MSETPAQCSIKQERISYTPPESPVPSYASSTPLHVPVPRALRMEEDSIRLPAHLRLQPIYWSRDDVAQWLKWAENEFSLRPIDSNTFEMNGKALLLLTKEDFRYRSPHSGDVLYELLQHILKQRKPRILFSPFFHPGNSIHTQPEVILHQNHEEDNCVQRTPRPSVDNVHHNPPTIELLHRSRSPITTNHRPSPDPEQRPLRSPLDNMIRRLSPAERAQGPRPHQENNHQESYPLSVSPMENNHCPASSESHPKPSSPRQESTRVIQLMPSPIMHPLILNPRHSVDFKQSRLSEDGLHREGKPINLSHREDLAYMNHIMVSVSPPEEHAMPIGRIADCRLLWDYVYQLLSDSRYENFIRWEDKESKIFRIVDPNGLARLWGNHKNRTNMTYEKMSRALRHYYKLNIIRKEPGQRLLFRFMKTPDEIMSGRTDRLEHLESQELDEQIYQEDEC
Method in brief: as §1

In the case of TCTGGA, the binding signal [1] was 1.02 fold enrichment (6-mer frequency, TF over GST control), the binding signal [2] was 1.05 fold enrichment (6-mer frequency, TF over GST control) and the binding signal [3] was 1.04 fold enrichment (6-mer frequency, TF over GST control). For the same sequence, the binding signal [4] was 1.01 fold enrichment (6-mer frequency, TF over GST control), the binding signal [5] was 1.01 fold enrichment (6-mer frequency, TF over GST control) and the binding signal [6] was 1.01 fold enrichment (6-mer frequency, TF over GST control). For the same sequence, the binding signal [7] was 1.2 fold enrichment (6-mer frequency, TF over GST control), the binding signal [8] was 1.15 fold enrichment (6-mer frequency, TF over GST control) and the binding signal [9] was 1.06 fold enrichment (6-mer frequency, TF over GST control). The binding signal [10] was 1.2 fold enrichment (6-mer frequency, TF over GST control), the binding signal [11] was 1.06 fold enrichment (6-mer frequency, TF over GST control) and the binding signal [12] was 1.1 fold enrichment (6-mer frequency, TF over GST control). The binding signal [13] was 1.05 fold enrichment (6-mer frequency, TF over GST control) and the binding signal [14] was 1.07 fold enrichment (6-mer frequency, TF over GST control).
